According to PubChem BioAssay (NCI):
The panel holds about 79,000 compounds, 15% with a hit somewhere; the sample as a whole holds those more often. Activity calls are given as the source filed them. Rule as the data show it: active = growth inhibition above about 70%; inactive = the rest.

Tests used:
[1] = NCI Yeast Anticancer Drug Screen. Data for the rad52 strain (AID 147);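 also: 0% = growth of vehicle-treated control cultures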; details: S. cerevisiae rad52 mutant growth inhibition, stronger effect = higher value
Outline: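 Read-out: growth inhibition versus vehicle-treated controls. Cells were a DNA repair-deficient yeast strain treated with compounds.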

[2] = NCI Yeast Anticancer Drug Screen. Data for the wt1 strain (AID 149);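 also: 0% = growth of vehicle-treated wt1 cultures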; details: S. cerevisiae wt1 strain (SPY 50644) growth inhibition, stronger effect = higher value
Outline: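 wt1 strain grown with compound or vehicle; inhibition taken from the growth difference.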

[3] = NCI Yeast Anticancer Drug Screen. Data for the rad50EPP+ strain (AID 151);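 also: 0% = growth of vehicle-treated control cultures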; details: S. cerevisiae rad50 mutant strain, stronger effect = higher value
Outline: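 Growth inhibition read against vehicle controls in rad50EPP+ yeast, a strain altered in DNA damage repair, after compound exposure.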

[4] = NCI Yeast Anticancer Drug Screen. Data for the mgt1 strain (AID 153); details: S. cerevisiae mgt1 mutant growth inhibition, stronger effect = higher value
Outline: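 mgt1 yeast grown with test compound; read-out is growth inhibition versus vehicle-treated cultures.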

[5] = NCI Yeast Anticancer Drug Screen. Data for the rad50 strain (AID 155);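 also: 0% = growth of vehicle-only cultures of the same strain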; details: S. cerevisiae rad50 strain growth inhibition, stronger effect = higher value
Outline: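 DNA repair mutant yeast, compound exposure, growth read-out; inhibition is taken relative to vehicle.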

[6] = NCI Yeast Anticancer Drug Screen. Data for the mec2-1 strain (AID 157); details: S. cerevisiae mec2-1 strain, stronger effect = higher value
Outline: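 Yeast mec2-1 mutant treated with compound. Readout: growth inhibition vs vehicle controls.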

[7] = NCI Yeast Anticancer Drug Screen. Data for the rad14 strain (AID 159);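 also: 0% = growth of vehicle-treated control cultures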; details: S. cerevisiae rad14 strain growth inhibition, stronger effect = higher value
Outline: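 DNA repair-defective yeast, compound-exposed; % growth inhibition derived by comparison with vehicle-treated controls.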

[8] = NCI Yeast Anticancer Drug Screen. Data for the sgs1 mgt1 strain (AID 161);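 also: 0% = growth of cultures given vehicle only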; details: S. cerevisiae sgs1 mgt1 strain, stronger effect = higher value
Outline: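 Read-out: growth inhibition vs vehicle controls. Cells: mutant yeast strain deficient in DNA damage repair.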

[9] = NCI Yeast Anticancer Drug Screen. Data for the CLN2oe strain (AID 163);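 also: 0% = growth of vehicle-only control cultures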; details: S. cerevisiae CLN2oe strain, stronger effect = higher value
Outline: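 Read-out: yeast growth inhibition, expressed relative to vehicle-only controls. The strain bears an engineered cell-cycle alteration.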

[10] = NCI Yeast Anticancer Drug Screen. Data for the cln2 rad14 strain (AID 165);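 also: 0% = growth equal to vehicle treated cultures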; details: S. cerevisiae cln2 rad14 strain, stronger effect = higher value
Outline: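 cln2 rad14 yeast strain; compound exposure; growth inhibition read vs vehicle controls.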

[11] = NCI Yeast Anticancer Drug Screen. Data for the bub3 strain (AID 167); details: S. cerevisiae bub3 mutant strain, stronger effect = higher value
Outline: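 In this screen, a yeast mutant lacking normal mitotic checkpoint function is challenged with compound. Relative growth versus vehicle gives the inhibition value.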

[12] = NCI Yeast Anticancer Drug Screen. Data for the wt2 strain (AID 169);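 also: 0% = growth of vehicle-treated yeast cultures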; details: S. cerevisiae wt2 strain growth inhibition, stronger effect = higher value
Outline: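 Read-out: growth inhibition versus vehicle-treated control cultures after compound exposure of the yeast strain.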

[13] = NCI Yeast Anticancer Drug Screen. Data for the mlh1 strain (AID 171);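 also: 0% = growth of vehicle-treated control cultures of the same strain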; details: S. cerevisiae mlh1 strain growth inhibition, stronger effect = higher value
Outline: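 Read-out: growth inhibition versus vehicle controls. Strain: engineered yeast with a defined DNA repair or cell cycle defect, compound-treated.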

[14] = NCI Yeast Anticancer Drug Screen. Data for the sgs1 strain (AID 173);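 also: 0% = growth of vehicle-only control cultures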; details: S. cerevisiae sgs1 mutant, stronger effect = higher value
Outline: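 Read-out: yeast growth inhibition relative to vehicle controls, following compound exposure of a strain with a defined DNA repair/cell cycle alteration.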

[15] = NCI Yeast Anticancer Drug Screen. Data for the mlh1 rad18 strain (AID 175); details: S. cerevisiae mlh1 rad18 strain growth inhibition, stronger effect = higher value
Outline: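 Yeast w/ defined DNA-repair lesions; compound exposure; growth vs vehicle controls → % inhibition.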

[16] = NCI Yeast Anticancer Drug Screen. Data for the rad18 strain (AID 177); details: S. cerevisiae rad18 mutant growth inhibition, stronger effect = higher value
Outline: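 Readout: growth inhibition vs vehicle controls. Cells: genetically altered yeast strain, DNA repair defect.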

[17] = at 5.0 µM (retest, dose inferred, filed as 0.5)
[18] = at 50.0 µM (retest, dose inferred, filed as 5.0)

Measured: growth inhibition

CN(CCc1ccc(Br)cc1)CCN1CCCCC1
active: [1]; at 33.0 µM 81% | [1]; at 100.0 µM 98% | [2]; at 100.0 µM 97% | [4]; at 11.0 µM 70% | [4]; at 33.0 µM 94% | [4]; at 100.0 µM 99% | [5]; at 33.0 µM 91% | [5]; [18] 74% | [5]; at 50.0 µM 78.3% | [5]; at 100.0 µM 98% | [6]; at 33.0 µM 74% | [6]; [18] 73% | [6]; at 50.0 µM 86.7% | [6]; at 100.0 µM 99% | [7]; at 33.0 µM 97% | [7]; at 100.0 µM 98% | [8]; [18] 86% | [8]; at 50.0 µM 92.5% | [9]; at 33.0 µM 78% | [9]; at 100.0 µM 98% | [10]; [18] 88% | [10]; at 50.0 µM 83.2% | [11]; at 33.0 µM 94% | [11]; [18] 88% | [11]; at 50.0 µM 91% | [11]; at 100.0 µM 98% | [12]; at 33.0 µM 93% | [12]; at 100.0 µM 99% | [13]; at 33.0 µM 82% | [13]; at 100.0 µM 99% | [14]; at 33.0 µM 96% | [14]; at 100.0 µM 99% | [15]; [18] 86% | [15]; at 50.0 µM 92.5% | [16]; at 33.0 µM 94% | [16]; at 100.0 µM 98%
inactive: [1]; at 1.2 µM 19% | [1]; at 3.7 µM 26% | [1]; at 11.0 µM 51% | [2]; at 1.2 µM 8% | [2]; at 3.7 µM 16% | [2]; at 11.0 µM 20% | [2]; at 33.0 µM 60% | [3]; at 1.2 µM -1% | [3]; at 3.7 µM 0% | [3]; at 11.0 µM -1% | [3]; at 33.0 µM 0% | [3]; at 100.0 µM 6% | [4]; at 1.2 µM 7% | [4]; at 3.7 µM 20% | [5]; at 1.2 µM 15% | [5]; at 3.7 µM 18% | [5]; [17] 9% | [5]; at 11.0 µM 38% | [6]; at 1.2 µM 17% | [6]; at 3.7 µM 24% | [6]; [17] 13% | [6]; at 11.0 µM 35% | [7]; at 1.2 µM 31% | [7]; at 3.7 µM 49% | [7]; at 11.0 µM 68% | [8]; [17] 30% | [9]; at 1.2 µM 15% | [9]; at 3.7 µM 26% | [9]; at 11.0 µM 46% | [10]; [17] 55% | [11]; at 1.2 µM 20% | [11]; at 3.7 µM 29% | [11]; [17] 20% | [11]; at 11.0 µM 60% | [12]; at 1.2 µM 8% | [12]; at 3.7 µM 23% | [12]; at 11.0 µM 47% | [13]; at 1.2 µM 11% | [13]; at 3.7 µM 22% | [13]; at 11.0 µM 41% | [14]; at 1.2 µM 16% | [14]; at 3.7 µM 41% | [14]; at 11.0 µM 65% | [15]; [17] 6% | [16]; at 1.2 µM 27% | [16]; at 3.7 µM 53% | [16]; at 11.0 µM 54%

Br[Se]c1ccccn1
active: [1]; at 11.0 µM 97% | [1]; at 33.0 µM 99% | [1]; at 100.0 µM 98% | [2]; at 33.0 µM 99% | [2]; at 100.0 µM 99% | [3]; at 11.0 µM 98% | [3]; at 33.0 µM 99% | [3]; at 100.0 µM 98% | [4]; at 11.0 µM 79% | [4]; at 33.0 µM 99% | [4]; at 100.0 µM 99% | [5]; at 3.7 µM 91% | [5]; at 11.0 µM 97% | [5]; at 33.0 µM 98% | [5]; [18] 99% | [5]; at 50.0 µM 99.5% | [5]; at 100.0 µM 98% | [6]; at 11.0 µM 89% | [6]; at 33.0 µM 99% | [6]; [18] 100% | [6]; at 50.0 µM 99.8% | [6]; at 100.0 µM 99% | [7]; at 11.0 µM 99% | [7]; at 33.0 µM 99% | [7]; at 100.0 µM 99% | [8]; [18] 99% | [8]; at 50.0 µM 99.6% | [9]; at 33.0 µM 99% | [9]; at 100.0 µM 99% | [10]; [18] 99% | [10]; at 50.0 µM 98.3% | [11]; [17] 75% | [11]; at 11.0 µM 93% | [11]; at 33.0 µM 98% | [11]; [18] 100% | [11]; at 50.0 µM 99.7% | [11]; at 100.0 µM 98% | [12]; at 11.0 µM 80% | [12]; at 33.0 µM 99% | [12]; at 100.0 µM 99% | [13]; at 11.0 µM 84% | [13]; at 33.0 µM 99% | [13]; at 100.0 µM 99% | [14]; at 11.0 µM 83% | [14]; at 33.0 µM 99% | [14]; at 100.0 µM 99% | [15]; [18] 99% | [15]; at 50.0 µM 99.7% | [16]; at 11.0 µM 96% | [16]; at 33.0 µM 98% | [16]; at 100.0 µM 98%
inactive: [1]; at 1.2 µM 2% | [1]; at 3.7 µM 53% | [2]; at 1.2 µM 2% | [2]; at 3.7 µM 10% | [2]; at 11.0 µM 58% | [3]; at 1.2 µM -9% | [3]; at 3.7 µM 59% | [4]; at 1.2 µM -3% | [4]; at 3.7 µM 12% | [5]; at 1.2 µM 5% | [5]; [17] 44% | [6]; at 1.2 µM 0% | [6]; at 3.7 µM 34% | [6]; [17] 29% | [7]; at 1.2 µM 5% | [7]; at 3.7 µM 36% | [8]; [17] -5% | [9]; at 1.2 µM -11% | [9]; at 3.7 µM 11% | [9]; at 11.0 µM 62% | [10]; [17] 9% | [11]; at 1.2 µM -2% | [11]; at 3.7 µM 20% | [12]; at 1.2 µM 1% | [12]; at 3.7 µM 14% | [13]; at 1.2 µM -1% | [13]; at 3.7 µM 22% | [14]; at 1.2 µM 0% | [14]; at 3.7 µM 23% | [15]; [17] 31% | [16]; at 1.2 µM 1% | [16]; at 3.7 µM 65%
